Here are results for 14 compounds from ChEMBL document CHEMBL4513146, “CO-ADD screening of Karazin Kharkiv National University (Ukraine) compounds”.

Measured potencies and affinities stand elsewhere.

The assay concerns Staphylococcus aureus. The note with it: Concentration 32 ug.mL-1;; ASSAY_TEST Inhibition of Bacterial Growth; detection method Absorption (OD600); MEDIA CAMHB; plate type 384well; NBS; CORNING #3640; time 18 hr.
For the compound `Cc1ccccc1CN(c1cccc(F)c1)S(=O)(=O)c1ccc2nncn2c1`, the Inhibition was -9.31%.
For the compound `COc1cccc(CN(c2cc(C)cc(C)c2)S(=O)(=O)c2cccn3c(C)nnc23)c1`, the Inhibition is -0.14%.
The result for `Cc1cccc(Oc2nccn3c(=O)n(CC(=O)N4CCN(c5ccc(F)cc5)CC4)nc23)c1C` reads 3.93%.
Next, `CN(C(=O)Cn1nc2n(Cc3ccco3)c(=O)c3sccc3n2c1=O)c1ccccc1`: 0.44%.
For the compound `Cc1ccc(Sc2ccc3nn(CC(=O)Nc4ccc(Br)c(C)c4)c(=O)n3n2)cc1`, the Inhibition is listed as 8.43%.
The result for `Cc1cc2nn(CC(=O)Nc3ccc(F)cc3)c(=O)n2c(Nc2ccccc2C)n1` reads 11.27%.
Take `Cc1ccc(CNC(=O)Cn2nc3c(Oc4ccccc4C)nccn3c2=O)cc1`: the Inhibition was 5.58%.
Next, `COc1ccc(NC(=O)c2ccc3nn(CC(=O)Nc4ccc(C)c(F)c4)c(=O)n3c2)cc1`: 8.14%; `CCc1nnc2c(S(=O)(=O)N(Cc3cccc(F)c3)c3cccc(C)c3)cccn12`: 12.77%; `C=Cc1ccc(CN(c2ccc(CC)cc2)S(=O)(=O)c2cccn3c(C)nnc23)cc1`: 9.91%.
The result for `CCc1ccc(N(Cc2ccc(F)cc2)S(=O)(=O)c2cccn3c(CC)nnc23)cc1` reads 19.9%; that for `COC(=O)c1cccc(NC(=O)Cn2nc3c(N4CCC(C)CC4)nccn3c2=O)c1`, -12.03%; that for `CSc1cccc(NC(=O)Cn2nc3c(SCc4ccc(Cl)cc4)nccn3c2=O)c1`, -9.65%.
Next, `CCCCn1c(=O)c2sccc2n2c(=O)n(CC(=O)NC(C)C)nc12`: 6.34%.
